PMC7862700, “An all-to-all approach to the identification of sequence-specific readers for epigenetic DNA modifications on cytosine”

Legend:
Assay in all cases: DAPPL (digital affinity profiling via proximity ligation, sequencing); 10 mM Tris-HCl pH 7.5, 50 mM NaCl, 1 mM DTT, 4% glycerol, room temperature, 30 min; GST-TFs on glutathione beads, 16-mer random dsDNA library, 0.1% formaldehyde crosslink after washing; high values mean tight binding
[1] = biological target: T1, FLI1 (Homo sapiens, UniProt Q01543 1-452); conditions: protein: recombinant; tags: N-terminal GST; dsDNA, one strand shown
T1 sequence: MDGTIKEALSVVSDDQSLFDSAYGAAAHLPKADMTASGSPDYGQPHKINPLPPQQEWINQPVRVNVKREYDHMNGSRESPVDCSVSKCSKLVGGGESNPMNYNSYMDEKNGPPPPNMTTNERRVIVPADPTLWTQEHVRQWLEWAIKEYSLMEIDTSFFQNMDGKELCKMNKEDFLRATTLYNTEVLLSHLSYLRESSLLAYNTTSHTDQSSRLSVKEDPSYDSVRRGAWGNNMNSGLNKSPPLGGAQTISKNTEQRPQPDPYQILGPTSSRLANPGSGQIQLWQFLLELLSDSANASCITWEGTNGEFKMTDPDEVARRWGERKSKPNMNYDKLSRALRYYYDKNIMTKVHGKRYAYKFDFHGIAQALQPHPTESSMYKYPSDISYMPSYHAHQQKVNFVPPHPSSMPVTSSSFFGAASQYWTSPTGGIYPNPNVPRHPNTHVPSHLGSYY
In short: (§1)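 After expression in yeast as GST fusions, human transcription factors were bound to glutathione beads, DNA-barcoded and mixed with a tag-only sample. The pools were incubated with 200 nmole of a 16-mer random double-stranded DNA library in Tris/NaCl/DTT/glycerol buffer (30 min, room temperature), washed and crosslinked with 0.1% formaldehyde. Proximity ligation with BsaI/T4 ligase ran for 1 h at 37 °C, before PCR amplification and sequencing on an Illumina NextSeq500. Binding signal is a hexamer's read frequency for a factor divided by its frequency for the tag-only sample.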

[2] = biological target: T2, ELK1 (Homo sapiens, UniProt P19419 1-428); conditions: protein: recombinant; tags: N-terminal GST; dsDNA, one strand shown
T2 sequence: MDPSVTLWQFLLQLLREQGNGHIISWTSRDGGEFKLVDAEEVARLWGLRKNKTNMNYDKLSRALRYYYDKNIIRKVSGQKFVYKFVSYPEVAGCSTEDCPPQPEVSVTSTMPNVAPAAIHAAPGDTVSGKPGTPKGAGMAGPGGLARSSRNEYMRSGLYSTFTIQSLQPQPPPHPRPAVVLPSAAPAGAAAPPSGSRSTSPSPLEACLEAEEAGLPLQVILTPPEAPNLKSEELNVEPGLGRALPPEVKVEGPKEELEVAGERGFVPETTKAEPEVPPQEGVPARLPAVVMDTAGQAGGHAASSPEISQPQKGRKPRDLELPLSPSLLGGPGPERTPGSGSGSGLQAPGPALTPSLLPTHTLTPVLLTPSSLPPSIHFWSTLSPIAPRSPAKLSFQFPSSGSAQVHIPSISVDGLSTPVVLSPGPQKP
In short: as §1

[3] = biological target: T3, GABPA (Homo sapiens, UniProt Q06546 1-454); conditions: protein: recombinant; tags: N-terminal GST; dsDNA, one strand shown
T3 sequence: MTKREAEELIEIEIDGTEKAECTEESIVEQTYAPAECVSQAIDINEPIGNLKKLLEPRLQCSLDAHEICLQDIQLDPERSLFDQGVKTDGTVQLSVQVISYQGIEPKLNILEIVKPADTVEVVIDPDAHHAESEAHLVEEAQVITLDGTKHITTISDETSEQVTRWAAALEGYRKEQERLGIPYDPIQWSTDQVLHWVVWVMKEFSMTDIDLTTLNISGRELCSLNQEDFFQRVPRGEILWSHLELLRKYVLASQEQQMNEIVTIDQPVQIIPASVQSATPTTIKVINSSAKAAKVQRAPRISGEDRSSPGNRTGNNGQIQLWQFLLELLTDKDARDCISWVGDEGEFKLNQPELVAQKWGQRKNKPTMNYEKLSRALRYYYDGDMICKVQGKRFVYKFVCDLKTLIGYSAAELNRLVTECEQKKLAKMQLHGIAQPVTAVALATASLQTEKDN
In short: as §1

[4] = biological target: T4, ERG (Homo sapiens, UniProt P11308 1-479); conditions: protein: recombinant; tags: N-terminal GST; dsDNA, one strand shown
T4 sequence: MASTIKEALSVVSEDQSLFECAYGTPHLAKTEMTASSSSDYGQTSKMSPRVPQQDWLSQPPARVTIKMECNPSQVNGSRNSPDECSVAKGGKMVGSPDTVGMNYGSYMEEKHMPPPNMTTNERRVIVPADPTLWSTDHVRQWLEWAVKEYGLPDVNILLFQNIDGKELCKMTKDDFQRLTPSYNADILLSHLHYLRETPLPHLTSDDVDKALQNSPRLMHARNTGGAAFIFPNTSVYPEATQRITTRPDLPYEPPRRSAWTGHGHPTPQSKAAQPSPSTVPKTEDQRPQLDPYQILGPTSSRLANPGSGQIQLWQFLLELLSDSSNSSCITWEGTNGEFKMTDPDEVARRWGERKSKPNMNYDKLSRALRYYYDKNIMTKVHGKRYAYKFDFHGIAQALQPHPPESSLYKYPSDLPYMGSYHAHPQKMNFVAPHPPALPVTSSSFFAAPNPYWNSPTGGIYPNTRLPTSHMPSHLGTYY
In short: as §1

[5] = biological target: ELF1 (Homo sapiens, UniProt P32519 1-619); conditions: protein: recombinant; tags: N-terminal GST; dsDNA, one strand shown
ELF1, sequence (P32519 whole entry): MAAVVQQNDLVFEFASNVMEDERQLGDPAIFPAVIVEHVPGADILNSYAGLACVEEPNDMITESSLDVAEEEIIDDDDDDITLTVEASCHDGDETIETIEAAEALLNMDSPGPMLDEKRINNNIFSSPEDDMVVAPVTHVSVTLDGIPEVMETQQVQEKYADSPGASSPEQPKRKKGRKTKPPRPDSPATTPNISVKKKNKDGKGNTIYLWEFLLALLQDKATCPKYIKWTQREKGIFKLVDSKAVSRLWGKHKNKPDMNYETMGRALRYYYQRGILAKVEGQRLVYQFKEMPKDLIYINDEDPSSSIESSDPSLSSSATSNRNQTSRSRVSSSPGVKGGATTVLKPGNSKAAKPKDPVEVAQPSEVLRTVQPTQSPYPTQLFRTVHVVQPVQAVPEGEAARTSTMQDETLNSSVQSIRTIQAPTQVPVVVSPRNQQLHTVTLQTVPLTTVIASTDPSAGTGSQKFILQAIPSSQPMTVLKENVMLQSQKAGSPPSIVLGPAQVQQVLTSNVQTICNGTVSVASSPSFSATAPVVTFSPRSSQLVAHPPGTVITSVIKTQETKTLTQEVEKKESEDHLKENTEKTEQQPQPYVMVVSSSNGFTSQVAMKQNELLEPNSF
In short: as §1

[6] = biological target: T5, EHF (Homo sapiens, UniProt Q9NZC4 1-300); conditions: protein: recombinant; tags: N-terminal GST; dsDNA, one strand shown
T5 sequence: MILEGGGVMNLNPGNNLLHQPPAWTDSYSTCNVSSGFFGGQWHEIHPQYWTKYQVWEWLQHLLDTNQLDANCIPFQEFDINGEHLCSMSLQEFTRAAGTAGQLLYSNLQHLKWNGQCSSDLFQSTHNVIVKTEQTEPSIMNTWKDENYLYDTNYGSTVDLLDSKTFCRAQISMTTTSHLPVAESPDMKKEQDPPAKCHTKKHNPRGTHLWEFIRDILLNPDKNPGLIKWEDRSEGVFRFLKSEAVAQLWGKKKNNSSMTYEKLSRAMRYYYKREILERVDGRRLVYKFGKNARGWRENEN
In short: as §1

[7] = biological target: SPI1 (Homo sapiens, UniProt P17947 1-270); conditions: protein: recombinant; tags: N-terminal GST; dsDNA, one strand shown
In short: as §1

[8] = biological target: SPIB (Homo sapiens, UniProt Q01892 1-262); conditions: protein: recombinant; tags: N-terminal GST; dsDNA, one strand shown
SPIB, sequence (Q01892 whole entry): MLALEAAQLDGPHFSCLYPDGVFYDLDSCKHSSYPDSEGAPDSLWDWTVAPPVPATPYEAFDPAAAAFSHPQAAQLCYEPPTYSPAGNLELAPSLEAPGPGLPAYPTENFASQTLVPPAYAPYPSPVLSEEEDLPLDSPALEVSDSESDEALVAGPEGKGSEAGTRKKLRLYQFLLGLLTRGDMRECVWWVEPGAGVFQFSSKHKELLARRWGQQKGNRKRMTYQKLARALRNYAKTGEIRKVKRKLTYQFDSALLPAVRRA
In short: as §1

[9] = biological target: T6, ELK3 (Homo sapiens, UniProt P41970 1-407); conditions: protein: recombinant; tags: N-terminal GST; dsDNA, one strand shown
T6 sequence: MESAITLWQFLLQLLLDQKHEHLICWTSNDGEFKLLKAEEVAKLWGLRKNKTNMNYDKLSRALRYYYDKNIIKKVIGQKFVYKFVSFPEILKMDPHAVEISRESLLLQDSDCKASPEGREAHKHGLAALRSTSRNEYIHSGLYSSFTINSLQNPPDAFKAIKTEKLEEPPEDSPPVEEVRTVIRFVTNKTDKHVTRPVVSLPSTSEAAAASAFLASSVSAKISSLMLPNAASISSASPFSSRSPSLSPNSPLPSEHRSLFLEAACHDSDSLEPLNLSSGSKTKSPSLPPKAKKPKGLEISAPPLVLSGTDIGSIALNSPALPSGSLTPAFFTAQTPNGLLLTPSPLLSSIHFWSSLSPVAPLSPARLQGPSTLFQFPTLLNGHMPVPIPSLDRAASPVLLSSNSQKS
In short: as §1

[10] = biological target: T7, FEV (Homo sapiens, UniProt Q99581 1-238); conditions: protein: recombinant; tags: N-terminal GST; dsDNA, one strand shown
T7 sequence: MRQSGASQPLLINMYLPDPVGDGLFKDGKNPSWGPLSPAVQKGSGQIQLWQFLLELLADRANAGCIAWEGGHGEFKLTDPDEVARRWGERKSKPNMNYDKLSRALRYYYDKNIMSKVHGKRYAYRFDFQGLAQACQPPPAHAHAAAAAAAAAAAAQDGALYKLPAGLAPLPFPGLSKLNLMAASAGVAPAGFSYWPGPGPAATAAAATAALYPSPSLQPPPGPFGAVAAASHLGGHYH
In short: as §1

[11] = biological target: ETV5 (Homo sapiens, UniProt P41161 1-510); conditions: protein: recombinant; tags: N-terminal GST; dsDNA, one strand shown
ETV5, sequence (P41161 whole entry): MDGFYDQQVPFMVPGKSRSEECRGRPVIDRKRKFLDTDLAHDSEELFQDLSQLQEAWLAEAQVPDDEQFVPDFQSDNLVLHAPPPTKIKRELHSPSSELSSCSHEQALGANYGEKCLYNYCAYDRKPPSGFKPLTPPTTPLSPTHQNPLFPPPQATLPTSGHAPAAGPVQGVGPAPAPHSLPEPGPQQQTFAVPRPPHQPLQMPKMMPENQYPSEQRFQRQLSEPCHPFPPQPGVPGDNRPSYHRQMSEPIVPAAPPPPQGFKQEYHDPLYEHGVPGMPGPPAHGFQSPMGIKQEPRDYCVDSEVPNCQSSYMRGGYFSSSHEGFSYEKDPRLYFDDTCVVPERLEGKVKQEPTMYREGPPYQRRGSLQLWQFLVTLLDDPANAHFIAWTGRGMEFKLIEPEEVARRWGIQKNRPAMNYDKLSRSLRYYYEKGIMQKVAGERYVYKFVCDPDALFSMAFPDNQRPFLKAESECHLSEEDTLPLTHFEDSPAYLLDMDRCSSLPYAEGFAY
In short: as §1

[12] = biological target: HSF1 (Homo sapiens, UniProt Q00613 1-529); conditions: protein: recombinant; tags: N-terminal GST; chain copies: 3; dsDNA, one strand shown
HSF1, sequence (Q00613 whole entry): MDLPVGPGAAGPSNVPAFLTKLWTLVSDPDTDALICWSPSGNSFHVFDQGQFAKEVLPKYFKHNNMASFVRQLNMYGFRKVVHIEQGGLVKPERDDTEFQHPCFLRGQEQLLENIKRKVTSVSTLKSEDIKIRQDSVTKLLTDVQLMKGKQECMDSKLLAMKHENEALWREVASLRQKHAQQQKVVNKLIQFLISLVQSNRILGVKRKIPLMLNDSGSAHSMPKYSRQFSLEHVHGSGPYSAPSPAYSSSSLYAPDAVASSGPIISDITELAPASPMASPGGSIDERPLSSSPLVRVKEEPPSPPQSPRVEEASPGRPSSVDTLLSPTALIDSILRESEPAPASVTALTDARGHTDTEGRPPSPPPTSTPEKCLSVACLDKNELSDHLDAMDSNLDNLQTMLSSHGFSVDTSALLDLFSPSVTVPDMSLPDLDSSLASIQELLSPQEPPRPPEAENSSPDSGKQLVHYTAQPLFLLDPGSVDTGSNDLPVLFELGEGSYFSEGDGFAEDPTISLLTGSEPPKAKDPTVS
In short: as §1

[13] = biological target: T8, SPIC (Homo sapiens, UniProt Q8N5J4 1-248); conditions: protein: recombinant; tags: N-terminal GST; dsDNA, one strand shown
T8 sequence: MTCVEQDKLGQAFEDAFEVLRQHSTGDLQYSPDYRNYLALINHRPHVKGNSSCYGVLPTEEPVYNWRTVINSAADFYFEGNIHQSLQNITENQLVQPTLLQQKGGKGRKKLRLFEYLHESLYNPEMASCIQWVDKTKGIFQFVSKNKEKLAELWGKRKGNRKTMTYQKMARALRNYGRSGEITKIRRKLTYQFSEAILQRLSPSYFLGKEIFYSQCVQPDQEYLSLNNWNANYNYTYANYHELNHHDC
In short: as §1

[14] = biological target: ELF4 (Homo sapiens, UniProt Q99607 1-663); conditions: protein: recombinant; tags: N-terminal GST; dsDNA, one strand shown
ELF4, sequence (Q99607 whole entry): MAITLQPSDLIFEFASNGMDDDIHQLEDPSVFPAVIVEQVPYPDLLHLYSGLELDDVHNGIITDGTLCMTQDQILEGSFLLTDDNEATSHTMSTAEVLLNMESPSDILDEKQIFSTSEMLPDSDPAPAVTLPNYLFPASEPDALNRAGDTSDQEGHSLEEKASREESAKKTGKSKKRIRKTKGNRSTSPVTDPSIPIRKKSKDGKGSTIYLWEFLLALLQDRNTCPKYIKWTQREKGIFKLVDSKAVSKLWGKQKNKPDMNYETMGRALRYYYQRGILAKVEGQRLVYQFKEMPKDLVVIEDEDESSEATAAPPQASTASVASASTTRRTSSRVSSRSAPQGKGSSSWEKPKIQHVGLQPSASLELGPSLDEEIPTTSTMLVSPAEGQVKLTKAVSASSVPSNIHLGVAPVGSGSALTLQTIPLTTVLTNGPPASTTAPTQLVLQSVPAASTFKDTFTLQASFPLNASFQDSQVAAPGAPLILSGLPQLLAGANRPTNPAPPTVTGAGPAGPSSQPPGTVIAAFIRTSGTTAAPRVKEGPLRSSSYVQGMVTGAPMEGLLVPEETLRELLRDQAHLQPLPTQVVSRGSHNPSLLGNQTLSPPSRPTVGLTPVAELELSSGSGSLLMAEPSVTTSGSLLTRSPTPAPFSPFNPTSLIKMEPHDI
In short: as §1

[15] = biological target: T9, ELK4 (Homo sapiens, UniProt P28324-2 1-405); conditions: protein: recombinant; tags: N-terminal GST; dsDNA, one strand shown
T9 sequence: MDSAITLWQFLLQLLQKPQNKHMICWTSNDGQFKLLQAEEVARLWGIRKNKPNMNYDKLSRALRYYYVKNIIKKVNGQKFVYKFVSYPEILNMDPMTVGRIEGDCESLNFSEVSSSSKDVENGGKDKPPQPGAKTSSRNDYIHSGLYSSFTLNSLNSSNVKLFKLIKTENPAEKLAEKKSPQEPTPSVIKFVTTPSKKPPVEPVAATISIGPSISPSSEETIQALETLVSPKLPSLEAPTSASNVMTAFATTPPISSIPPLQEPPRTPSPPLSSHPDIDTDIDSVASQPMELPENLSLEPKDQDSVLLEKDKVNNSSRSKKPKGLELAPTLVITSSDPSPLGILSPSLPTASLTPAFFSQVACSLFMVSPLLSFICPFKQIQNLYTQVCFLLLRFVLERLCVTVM
In short: as §1

[16] = biological target: T10, ETV2 (Homo sapiens, UniProt O00321 1-342); conditions: protein: recombinant; tags: N-terminal GST; dsDNA, one strand shown
T10 sequence: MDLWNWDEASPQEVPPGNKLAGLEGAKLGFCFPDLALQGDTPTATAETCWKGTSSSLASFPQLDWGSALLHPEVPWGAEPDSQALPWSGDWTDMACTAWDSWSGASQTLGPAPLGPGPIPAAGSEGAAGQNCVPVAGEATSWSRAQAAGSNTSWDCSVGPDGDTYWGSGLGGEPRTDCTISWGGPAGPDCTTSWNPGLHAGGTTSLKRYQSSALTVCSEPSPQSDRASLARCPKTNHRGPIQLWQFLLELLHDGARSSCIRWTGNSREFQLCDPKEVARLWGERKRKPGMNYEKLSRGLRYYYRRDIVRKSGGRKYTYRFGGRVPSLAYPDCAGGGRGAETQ
In short: as §1

[17] = biological target: T11, ELF3 (Homo sapiens, UniProt P78545 1-371); conditions: protein: recombinant; tags: N-terminal GST; dsDNA, one strand shown
T11 sequence: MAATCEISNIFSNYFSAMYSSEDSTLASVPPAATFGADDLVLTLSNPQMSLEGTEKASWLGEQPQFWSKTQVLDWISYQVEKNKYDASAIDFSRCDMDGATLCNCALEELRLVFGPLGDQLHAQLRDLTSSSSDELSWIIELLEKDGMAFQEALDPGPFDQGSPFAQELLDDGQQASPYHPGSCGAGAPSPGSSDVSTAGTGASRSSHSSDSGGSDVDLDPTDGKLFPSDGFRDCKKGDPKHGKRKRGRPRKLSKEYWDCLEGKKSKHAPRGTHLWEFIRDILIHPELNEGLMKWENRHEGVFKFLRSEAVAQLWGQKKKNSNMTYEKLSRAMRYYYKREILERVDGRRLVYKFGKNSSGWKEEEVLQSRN
In short: as §1

[18] = biological target: ETV1 (Homo sapiens, UniProt P50549 1-477); conditions: protein: recombinant; tags: N-terminal GST; dsDNA, one strand shown
ETV1, sequence (P50549 whole entry): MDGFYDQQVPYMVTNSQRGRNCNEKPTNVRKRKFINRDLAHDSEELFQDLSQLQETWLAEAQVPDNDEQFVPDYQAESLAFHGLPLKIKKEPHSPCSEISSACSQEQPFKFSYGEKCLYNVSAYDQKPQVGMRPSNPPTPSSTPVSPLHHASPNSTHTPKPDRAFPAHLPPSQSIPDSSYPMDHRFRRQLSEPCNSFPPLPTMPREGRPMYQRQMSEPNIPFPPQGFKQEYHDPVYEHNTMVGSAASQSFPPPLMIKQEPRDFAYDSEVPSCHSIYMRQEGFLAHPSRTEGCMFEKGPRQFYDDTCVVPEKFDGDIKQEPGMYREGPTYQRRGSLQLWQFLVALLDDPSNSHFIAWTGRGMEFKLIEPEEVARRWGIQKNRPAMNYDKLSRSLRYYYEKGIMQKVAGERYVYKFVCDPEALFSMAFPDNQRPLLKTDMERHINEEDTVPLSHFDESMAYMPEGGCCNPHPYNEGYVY
In short: as §1

ATGGAC
binding signal [1]: 1.21 fold enrichment (6-mer frequency, TF over GST control) | binding signal [2]: 1.22 fold enrichment (6-mer frequency, TF over GST control) | binding signal [3]: 1.21 fold enrichment (6-mer frequency, TF over GST control) | binding signal [4]: 1.16 fold enrichment (6-mer frequency, TF over GST control) | binding signal [5]: 1.26 fold enrichment (6-mer frequency, TF over GST control) | binding signal [6]: 1.21 fold enrichment (6-mer frequency, TF over GST control) | binding signal [7]: 1.25 fold enrichment (6-mer frequency, TF over GST control) | binding signal [8]: 1.38 fold enrichment (6-mer frequency, TF over GST control) | binding signal [9]: 1.19 fold enrichment (6-mer frequency, TF over GST control) | binding signal [10]: 1.3 fold enrichment (6-mer frequency, TF over GST control) | binding signal [11]: 1.3 fold enrichment (6-mer frequency, TF over GST control) | binding signal [12]: 1.01 fold enrichment (6-mer frequency, TF over GST control) | binding signal [13]: 1.34 fold enrichment (6-mer frequency, TF over GST control) | binding signal [14]: 1.2 fold enrichment (6-mer frequency, TF over GST control) | binding signal [15]: 1.17 fold enrichment (6-mer frequency, TF over GST control) | binding signal [16]: 1.33 fold enrichment (6-mer frequency, TF over GST control) | binding signal [17]: 1.42 fold enrichment (6-mer frequency, TF over GST control) | binding signal [18]: 1.18 fold enrichment (6-mer frequency, TF over GST control)
